Test results from PubChem BioAssay AID1159580 (chemical genetic matrix, 2015).
Values joined by “and” are separate entries in the source; they are usually repeats but may differ in a detail not shown here. Equal entries are not always repeated. Hit rate of the full screen: of about 5,500 compounds, about 2,000 (36%) were called active. Not shown: some 18% with an inconclusive outcome. Rule as the data show it: active = normalized growth mostly below about 0.91 (no sharp cut-off); inconclusive = no clear call, values can overlap the other calls; inactive = mostly above about 0.92. The list shows a part of the results.

Test: chemical genetic growth profiling, strain panel (AID 1159580);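 also: tested at 20 µM; growth read once vehicle control cultures reached saturation at 30 °C; 1 = growth at the plate median or of vehicle wells; lower values mean less growth of the strain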
Conditions: S. cerevisiae deletion strains, growth OD

Measured: normalized growth

CC(=O)O[C@H]1C[C@H](O[C@H]2[C@@H](O)C[C@H](O[C@H]3[C@@H](O)C[C@H](O[C@H]4CC[C@@]5(C)C(CCC6C5C[C@@H](O)[C@]5(C)[C@@H](C7=CC(=O)OC7)CC[C@]65O)C4)O[C@@H]3C)O[C@@H]2C)O[C@H](C)[C@H]1O[C@@H]1O[C@H](CO)[C@@H](O)[C@H](O)[C@H]1O (stereo not given in full)
inactive: locus YAL021C, strain ccr4, active compounds read low 1 | locus YAL026C, strain drs2, active compounds read low 0.996 | locus YAL030W, strain snc1, active compounds read low 1 | locus YBL061C, strain skt5, active compounds read low 0.991 | locus YBR009C, strain hhf1, active compounds read low 0.995 | locus YBR021W, strain FUR4, active compounds read low 1.02 | locus YBR023C, strain chs3, active compounds read low 0.999 | locus YBR171W, strain sec66, active compounds read low 0.995 | locus YBR229C, strain ROT2, active compounds read low 1.01 | locus YBR231C, strain swc5, active compounds read low 0.987 | locus YBR279W, strain paf1, active compounds read low 0.996 | locus YCL011C, strain gbp2, active compounds read low 1 | locus YCL016C, strain dcc1, active compounds read low 0.996 | locus YCL029C, strain bik1, active compounds read low 0.985 | locus YCL061C, strain MRC1, active compounds read low 0.999 | locus YCL069W, strain vba3, active compounds read low 0.993 | locus YCR088W, strain abp1, active compounds read low 0.989 | locus YDL005C, strain med2, active compounds read low 0.996 | locus YDL035C, strain GPR1, active compounds read low 1.03 | locus YDL040C, strain nat1, active compounds read low 0.994 | locus YDL074C, strain BRE1, active compounds read low 1.02 | locus YDL101C, strain DUN1, active compounds read low 1.02 | locus YDL134C, strain PPH21, active compounds read low 1.02 | locus YDL185W, strain tfp1, active compounds read low 1 | locus YDL192W, strain arf1, active compounds read low 1.01 | locus YDR001C, strain nth1, active compounds read low 0.994 | locus YDR069C, strain doa4, active compounds read low 0.988 | locus YDR101C, strain arx1, active compounds read low 0.983 | locus YDR137W, strain rgp1, active compounds read low 0.997 | locus YDR150W, strain NUM1, active compounds read low 1.01 | locus YDR159W, strain sac3, active compounds read low 0.981 | locus YDR162C, strain NBP2, active compounds read low 1.02 | locus YDR195W, strain ref2 0.961 | locus YDR297W, strain sur2, active compounds read low 0.994 | locus YDR318W, strain mcm21, active compounds read low 0.989 | locus YDR334W, strain swr1, active compounds read low 0.999 | locus YDR335W, strain msn5, active compounds read low 1 | locus YDR388W, active compounds read low 0.989 | locus YDR392W, strain spt3, active compounds read low 0.979 | locus YDR502C, strain sam2, active compounds read low 1.01 | locus YEL003W, strain gim4, active compounds read low 0.995 | locus YEL037C, strain rad23, active compounds read low 0.999 | locus YEL061C, strain CIN8 (second series), active compounds read low 0.99 | locus YEL061C, strain CIN8, active compounds read low 1.01 | locus YER015W, strain faa2, active compounds read low 0.994 | locus YER016W, strain bim1, active compounds read low 0.993 | locus YER110C, active compounds read low 0.984 | locus YER111C, strain swi4, active compounds read low 0.997 | locus YER155C, strain BEM2 (second series), active compounds read low 1.01 | locus YER155C, strain BEM2, active compounds read low 1 | locus YER167W, strain BCK2, active compounds read low 1.01 | locus YFR010W, strain ubp6, active compounds read low 0.994 | locus YGL078C, strain dbp3, active compounds read low 1.01 | locus YGL086W, strain mad1, active compounds read low 0.998 | locus YGL167C, strain pmr1, active compounds read low 1 | locus YGL173C, strain kem1, active compounds read low 1 | locus YGL227W, strain vid30, active compounds read low 0.987 | locus YGL240W, strain doc1, active compounds read low 0.995 | locus YGL248W, strain PDE1, active compounds read low 1.01 | locus YGL253W, strain hxk2, active compounds read low 0.997 | locus YGR078C, strain PAC10, active compounds read low 1 | locus YGR135W, strain pre9, active compounds read low 1.01 | locus YGR229C, strain SMI1, active compounds read low 1.02 | locus YGR252W, strain gcn5, active compounds read low 1.17 | locus YHR013C, strain ard1, active compounds read low 0.969 | locus YHR027C, strain rpn1, active compounds read low 0.999 | locus YHR030C, strain SLT2, active compounds read low 1 and 0.975 | locus YHR079C, strain IRE1, active compounds read low 0.966 | locus YHR094C, strain hxt1, active compounds read low 0.973 | locus YHR129C, strain ARP1, active compounds read low 1.01 | locus YHR142W, strain chs7, active compounds read low 0.996 | locus YHR200W, strain rpn10, active compounds read low 1 | locus YIL066C, strain RNR3, active compounds read low 1.01 | locus YIL073C, strain SPO22, active compounds read low 1.08 | locus YIL125W, strain kgd1, active compounds read low 1 | locus YIR030C, strain dcg1, active compounds read low 0.988 | locus YJL092W, strain hpr5, active compounds read low 1 | locus YJL095W, strain BCK1 (second series), active compounds read low 0.998 | locus YJL095W, strain BCK1, active compounds read low 1 and 0.977 | locus YJL115W, strain asf1, active compounds read low 0.996 | locus YJL129C, strain trk1, active compounds read low 0.998 | locus YJL134W, strain LCB3, active compounds read low 1.01 | locus YJL154C, strain vps35, active compounds read low 0.993 | locus YJL164C, strain tpk1, active compounds read low 1.01 | locus YJL166W, strain qcr8, active compounds read low 1 | locus YJL168C, strain set2, active compounds read low 0.982 | locus YJL187C, strain SWE1 (second series), active compounds read low 1.01 | locus YJL187C, strain SWE1, active compounds read low 0.995 | locus YJR043C, strain POL32, active compounds read low 0.999 | locus YJR066W, strain TOR1, active compounds read low 0.933
